# Experimental data from PubChem BioAssay (NCATS).
# Results filed as inconclusive are left out. Where a call stands in place of a potency, no number is given. The source made the active and inactive calls. The call rests on the fitted dose curve; in most records, active means well fitted inhibition curve with a large enough effect; inconclusive means small, poorly fitted or top-dose-only effect; inactive means no such curve, though single readings can be large or run the other way.
# Test system: Zika virus NS2B-NS3 protease (linked construct)
# Assay: Primary screen NINDS Rhodamine qHTS for Zika virus inhibitors (AID 1347160); further: nearly all actives have a fitted effect of over 55% in size
# Settings: purified NS2B-NS3 protease, Rhodamine110 substrate fluorescence; series mostly up to 57.1 µM
# Summary of the method: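 Enzyme (25 nM, linked NS2B-NS3) was preincubated 15 min with compound in 10 mM Tris-HCl pH 8.0, 0.01% Tween 20. Rhodamine110 substrate (1.5 microM) was then added and fluorescence read at start and after 15 min.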
# Potency means the concentration at half of the fitted maximal effect.
row,Structure (SMILES),Potency
1,C=C1C(=O)O[C@@H]2C[C@H](C)[C@@]3(O)C=C(C(C)=O)[C@]4(CC3C[C@H]12)C(=O)O[C@H]1C[C@@H](C)C(CCC(C)=O)=CC[C@H]14 (stereo not given in full),inactive
2,O=C1CCC=CC1(O)C(=O)OCc1ccccc1O[C@@H]1O[C@H](CO)[C@@H](O)[C@H](O)[C@H]1O (stereo not given in full),inactive
3,CC(C)=CC/C=C(\C)[C@H]1CC[C@]2(C)[C@@H]1[C@H](O)C[C@@H]1[C@@]3(C)CC[C@H](O)C(C)(C)[C@@H]3[C@@H](O[C@@H]3O[C@H](CO)[C@@H](O)[C@H](O)[C@H]3O)C[C@]12C,inactive
4,CCNC(=O)Nc1ccc(-c2nc3c(c(N4CCOC[C@@H]4C)n2)CCN(c2ncccn2)C3)cc1,inactive
5,C[C@@H]1O[C@@H](O[C@@H]2[C@@H](O)[C@@H](O[C@]3(CO)O[C@H](CO)[C@@H](O)[C@@H]3OC(=O)/C=C/c3ccc(O)cc3)O[C@H](CO)[C@H]2OC(=O)/C=C/c2ccc(O)cc2)[C@H](O)[C@H](O)[C@H]1O[C@@H]1O[C@@H](C)[C@H](O[C@@H]2OC[C@](O)(CO)[C@H]2O)[C@@H](O)[C@H]1O,inactive
6,CO[C@H]1/C=C/[C@@](C)(O)/C=C/C(=O)O[C@H](C)[C@@H](C)CC/C=C/1C,inactive
7,CC1C(=O)CC2C3CCC(C(=O)O)C12CC3(C)CO (stereo not given),inactive
8,C[C@H]1C(=O)N2c3ccccc3[C@@]3(O)C[C@@H]4C(=O)N[C@](C)(c5nc6ccccc6c(=O)n54)N1[C@@H]23,inactive
9,CCn1c(=O)c(-c2ccn[nH]2)cc2c(C)nc(N)nc21,inactive
10,Cc1cc(C)nc(NS(=O)(=O)c2ccc(NC(=S)NC(=O)COc3ccc(Br)cc3Cl)cc2)n1,15.8 µM (active)
